Data: the supplement of paper PMC4466140

Tests used:
Test in all cases: SPOT peptide array binding signal intensity (averaged, normalized) (arbitrary units (background-subtracted, floor 0; scale differs between SH3 domains)); higher = stronger binding of the SH3 domain to the peptide
SpBzz1-D2 = target: SpBzz1-D2
Method: (§1)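 GST-tagged SH3 domains from S. cerevisiae (Sc), A. gossypii (Ag), C. albicans (Ca) and S. pombe (Sp) were incubated at 10 ug/ml overnight at 4 C on cellulose SPOT membranes carrying 292 synthetic 15-mer peptides mined from the S. cerevisiae proteome (cysteines replaced by serines). Binding was detected with anti-GST antibody, HRP secondary and chemiluminescence, quantified with Genespotter, and reported as normalized spot intensities averaged over biological replicates.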

SpCyk3 = target: SpCyk3
Method: as §1

SpHof1 = target: SpHof1
Method: as §1

SpHof1-2 = target: SpHof1-2
Method: as §1

SpHof1-3 = target: SpHof1-3
Method: as §1

SpHse1 = target: SpHse1
Method: as §1

SpLsb1 = target: SpLsb1
Method: as §1

SpLsb4 = target: SpLsb4
Method: as §1

SpMyo1 = target: SpMyo1
Method: as §1

SpNbp2 = target: SpNbp2
Method: as §1

SpPex13 = target: SpPex13
Method: as §1

SpRvs167 = target: SpRvs167
Method: as §1

SpSla1-D1-D2 = target: SpSla1-D1-D2
Method: as §1

SpSla1-D3 = target: SpSla1-D3
Method: as §1

AgAbp1 = target: AgAbp1
Method: as §1

AgBbc1 = target: AgBbc1
Method: as §1

AgBem1-D1 = target: AgBem1-D1
Method: as §1

AgBzz1-D1 = target: AgBzz1-D1
Method: as §1

AgBzz1-D2 = target: AgBzz1-D2
Method: as §1

AgCyk3 = target: AgCyk3
Method: as §1

AgFus1 = target: AgFus1
Method: as §1

AgHof1 = target: AgHof1
Method: as §1

AgHse1 = target: AgHse1
Method: as §1

AgLsb1 = target: AgLsb1
Method: as §1

AgLsb4 = target: AgLsb4
Method: as §1

AgMyo5 = target: AgMyo5
Method: as §1

AgNbp2 = target: AgNbp2
Method: as §1

AgRvs167 = target: AgRvs167
Method: as §1

AgSho1 = target: AgSho1
Method: as §1

AgSla1-D1-D2 = target: AgSla1-D1-D2
Method: as §1

AgSla1-D3 = target: AgSla1-D3
Method: as §1

CaAbp1-D1 = target: CaAbp1-D1
Method: as §1

CaAbp1-D2 = target: CaAbp1-D2
Method: as §1

CaBbc1 = target: CaBbc1
Method: as §1

CaBem1-D1 = target: CaBem1-D1
Method: as §1

CaBzz1-D1 = target: CaBzz1-D1
Method: as §1

CaBzz1-D2 = target: CaBzz1-D2
Method: as §1

CaCyk3 = target: CaCyk3
Method: as §1

CaFus1 = target: CaFus1
Method: as §1

CaHof1 = target: CaHof1
Method: as §1

CaHse1 = target: CaHse1
Method: as §1

CaLsb1 = target: CaLsb1
Method: as §1

CaLsb4 = target: CaLsb4
Method: as §1

CaMyo5 = target: CaMyo5
Method: as §1

CaNbp2 = target: CaNbp2
Method: as §1

CaRvs167 = target: CaRvs167
Method: as §1

CaRvs167-3 = target: CaRvs167-3
Method: as §1

CaSho1 = target: CaSho1
Method: as §1

CaSla1-D1-D2 = target: CaSla1-D1-D2
Method: as §1

CaSla1-D3 = target: CaSla1-D3
Method: as §1

ScAbp1 = target: ScAbp1
Method: as §1

ScBbc1 = target: ScBbc1
Method: as §1

ScBem1-D1 = target: ScBem1-D1
Method: as §1

ScBzz1-D1 = target: ScBzz1-D1
Method: as §1

ScBzz1-D2 = target: ScBzz1-D2
Method: as §1

ScCyk3 = target: ScCyk3
Method: as §1

ScFus1 = target: ScFus1
Method: as §1

ScHof1 = target: ScHof1
Method: as §1

ScHse1 = target: ScHse1
Method: as §1

ScLsb1 = target: ScLsb1
Method: as §1

ScLsb2 = target: ScLsb2
Method: as §1

ScLsb3 = target: ScLsb3
Method: as §1

ScLsb4 = target: ScLsb4
Method: as §1

ScMyo3 = target: ScMyo3
Method: as §1

ScMyo5 = target: ScMyo5
Method: as §1

ScNbp2 = target: ScNbp2
Method: as §1

ScPex13 = target: ScPex13
Method: as §1

ScRvs167 = target: ScRvs167
Method: as §1

ScSho1 = target: ScSho1
Method: as §1

ScSla1-D1-D2 = target: ScSla1-D1-D2
Method: as §1

ScSla1-D3 = target: ScSla1-D3
Method: as §1

SpAbp1-D1 = target: SpAbp1-D1
Method: as §1

SpBbc1 = target: SpBbc1
Method: as §1

SpBzz1-D1 = target: SpBzz1-D1
Method: as §1

AERNYAPRLPRRETS
SPOT peptide array binding signal intensity (SpBzz1-D2): 4.5 | SPOT peptide array binding signal intensity (SpCyk3): 2 | SPOT peptide array binding signal intensity (SpHof1): 49.2 | SPOT peptide array binding signal intensity (SpHof1-2): 10.2 | SPOT peptide array binding signal intensity (SpHof1-3): 197 | SPOT peptide array binding signal intensity (SpHse1): 85.5 | SPOT peptide array binding signal intensity (SpLsb1): 177 | SPOT peptide array binding signal intensity (SpLsb4): 3100 | SPOT peptide array binding signal intensity (SpMyo1): 11.5 | SPOT peptide array binding signal intensity (SpNbp2): ≤ 0 | SPOT peptide array binding signal intensity (SpPex13): 3.5 | SPOT peptide array binding signal intensity (SpRvs167): 1930 | SPOT peptide array binding signal intensity (SpSla1-D1-D2): ≤ 0 | SPOT peptide array binding signal intensity (SpSla1-D3): ≤ 0

HGKRRAPLLLAKLDV
SPOT peptide array binding signal intensity (AgAbp1): 19 | SPOT peptide array binding signal intensity (AgBbc1): 2 | SPOT peptide array binding signal intensity (AgBem1-D1): 26 | SPOT peptide array binding signal intensity (AgBzz1-D1): 82 | SPOT peptide array binding signal intensity (AgBzz1-D2): 34.5 | SPOT peptide array binding signal intensity (AgCyk3): 7 | SPOT peptide array binding signal intensity (AgFus1): 93 | SPOT peptide array binding signal intensity (AgHof1): 13.5 | SPOT peptide array binding signal intensity (AgHse1): 145 | SPOT peptide array binding signal intensity (AgLsb1): ≤ 0 | SPOT peptide array binding signal intensity (AgLsb4): 29.5 | SPOT peptide array binding signal intensity (AgMyo5): 3 | SPOT peptide array binding signal intensity (AgNbp2): 58 | SPOT peptide array binding signal intensity (AgRvs167): 6.67 | SPOT peptide array binding signal intensity (AgSho1): 6 | SPOT peptide array binding signal intensity (AgSla1-D1-D2): 94.5 | SPOT peptide array binding signal intensity (AgSla1-D3): 20 | SPOT peptide array binding signal intensity (CaAbp1-D1): 499 | SPOT peptide array binding signal intensity (CaAbp1-D2): 238 | SPOT peptide array binding signal intensity (CaBbc1): 57.8 | SPOT peptide array binding signal intensity (CaBem1-D1): 44 | SPOT peptide array binding signal intensity (CaBzz1-D1): 94 | SPOT peptide array binding signal intensity (CaBzz1-D2): 51.8 | SPOT peptide array binding signal intensity (CaCyk3): 37 | SPOT peptide array binding signal intensity (CaFus1): 312 | SPOT peptide array binding signal intensity (CaHof1): ≤ 0 | SPOT peptide array binding signal intensity (CaHse1): 7.75 | SPOT peptide array binding signal intensity (CaLsb1): 0.25 | SPOT peptide array binding signal intensity (CaLsb4): 26 | SPOT peptide array binding signal intensity (CaMyo5): 4

LLIRWLILMPLVGSR
SPOT peptide array binding signal intensity (AgAbp1): 19.5 | SPOT peptide array binding signal intensity (AgBbc1): 29.5 | SPOT peptide array binding signal intensity (AgBem1-D1): 284 | SPOT peptide array binding signal intensity (AgBzz1-D1): 39 | SPOT peptide array binding signal intensity (AgBzz1-D2): 62 | SPOT peptide array binding signal intensity (AgCyk3): 24.5 | SPOT peptide array binding signal intensity (AgFus1): 3190 | SPOT peptide array binding signal intensity (AgHof1): 53 | SPOT peptide array binding signal intensity (AgHse1): 2550 | SPOT peptide array binding signal intensity (AgLsb1): 2.5 | SPOT peptide array binding signal intensity (AgLsb4): 1800 | SPOT peptide array binding signal intensity (AgMyo5): 4.5 | SPOT peptide array binding signal intensity (AgNbp2): 722 | SPOT peptide array binding signal intensity (AgRvs167): 26.5 | SPOT peptide array binding signal intensity (AgSho1): 1270 | SPOT peptide array binding signal intensity (AgSla1-D1-D2): 41 | SPOT peptide array binding signal intensity (AgSla1-D3): 5 | SPOT peptide array binding signal intensity (CaAbp1-D1): 334 | SPOT peptide array binding signal intensity (CaAbp1-D2): 321 | SPOT peptide array binding signal intensity (CaBbc1): 68 | SPOT peptide array binding signal intensity (CaBem1-D1): 125 | SPOT peptide array binding signal intensity (CaBzz1-D1): 222 | SPOT peptide array binding signal intensity (CaBzz1-D2): 109 | SPOT peptide array binding signal intensity (CaCyk3): 48 | SPOT peptide array binding signal intensity (CaFus1): 5090 | SPOT peptide array binding signal intensity (CaHof1): 1.25 | SPOT peptide array binding signal intensity (CaHse1): 875 | SPOT peptide array binding signal intensity (CaLsb1): 26.5 | SPOT peptide array binding signal intensity (CaLsb4): 191 | SPOT peptide array binding signal intensity (CaMyo5): 40 | SPOT peptide array binding signal intensity (CaNbp2): 1390 | SPOT peptide array binding signal intensity (CaRvs167): 524 | SPOT peptide array binding signal intensity (CaRvs167-3): 780 | SPOT peptide array binding signal intensity (CaSho1): 3580 | SPOT peptide array binding signal intensity (CaSla1-D1-D2): 30 | SPOT peptide array binding signal intensity (CaSla1-D3): 397 | SPOT peptide array binding signal intensity (ScAbp1): 35 | SPOT peptide array binding signal intensity (ScBbc1): 1.5 | SPOT peptide array binding signal intensity (ScBem1-D1): 60 | SPOT peptide array binding signal intensity (ScBzz1-D1): 37 | SPOT peptide array binding signal intensity (ScBzz1-D2): 240 | SPOT peptide array binding signal intensity (ScCyk3): 122 | SPOT peptide array binding signal intensity (ScFus1): 3690 | SPOT peptide array binding signal intensity (ScHof1): 0.25 | SPOT peptide array binding signal intensity (ScHse1): 2940 | SPOT peptide array binding signal intensity (ScLsb1): 11 | SPOT peptide array binding signal intensity (ScLsb2): 33 | SPOT peptide array binding signal intensity (ScLsb3): 850 | SPOT peptide array binding signal intensity (ScLsb4): 150 | SPOT peptide array binding signal intensity (ScMyo3): 5 | SPOT peptide array binding signal intensity (ScMyo5): 7 | SPOT peptide array binding signal intensity (ScNbp2): 566 | SPOT peptide array binding signal intensity (ScPex13): 65.2 | SPOT peptide array binding signal intensity (ScRvs167): 19.3 | SPOT peptide array binding signal intensity (ScSho1): 2890 | SPOT peptide array binding signal intensity (ScSla1-D1-D2): 23 | SPOT peptide array binding signal intensity (ScSla1-D3): 132 | SPOT peptide array binding signal intensity (SpAbp1-D1): 248 | SPOT peptide array binding signal intensity (SpBbc1): 22.8 | SPOT peptide array binding signal intensity (SpBzz1-D1): 300 | SPOT peptide array binding signal intensity (SpBzz1-D2): 13.5 | SPOT peptide array binding signal intensity (SpCyk3): 25 | SPOT peptide array binding signal intensity (SpHof1): 306 | SPOT peptide array binding signal intensity (SpHof1-2): 75.2 | SPOT peptide array binding signal intensity (SpHof1-3): 2420 | SPOT peptide array binding signal intensity (SpHse1): 2700 | SPOT peptide array binding signal intensity (SpLsb1): 2 | SPOT peptide array binding signal intensity (SpLsb4): 341 | SPOT peptide array binding signal intensity (SpMyo1): 18 | SPOT peptide array binding signal intensity (SpNbp2): 1450 | SPOT peptide array binding signal intensity (SpPex13): 232 | SPOT peptide array binding signal intensity (SpRvs167): 37.7 | SPOT peptide array binding signal intensity (SpSla1-D1-D2): ≤ 0 | SPOT peptide array binding signal intensity (SpSla1-D3): 120
